# Results reported in PubChem BioAssay.
# Records with an inconclusive call do not appear. For some assays here: Potency and affinity values are given separately. Active and inactive are the calls of the source.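 The calls were made as follows, unless noted: active = at least 20% inhibition of 6-phosphogluconate dehydrogenase activity; inactive = the rest.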 Peptide text beside a SMILES is read from it.
# Tests used:
# [1] = molecular target: 6-phosphogluconate dehydrogenase, decarboxylating (Homo sapiens) (UniProt P52209); test: inhibition of human phosphogluconate dehydrogenase – biochemical, recombinant enzyme, NADPH absorbance, primary screen (AID 1159550); conditions: recombinant 6PGD, NADPH absorbance 341 nm; at 10 µM; stronger effect = higher value
# [2] = molecular target: Mitogen-activated protein kinase 7 (Homo sapiens) (UniProt Q13164); test: Gal4-ERK5 driven luciferase induction – cell-based, HTS, primary screen (AID 1508626;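 active = luciferase signal above three times the same-plate solvent-only control wells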;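 also: luciferase driven by Gal4-ERK5 fusion binding five Gal4 sites before minimal TATA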); conditions: HeLa Gal4-ERK5 transactivation, 18 h, at 5 µM, stronger effect = higher value
# [3] = blockers of polyQ-driven CASP3 activation – cell-based (AID 1583); conditions: polyglutamine-induced caspase-3 activation, cell assay; stronger effect = higher value;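 tested at 10 µM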
# [4] = yeast 75Q aggregation reduction – 75Q-TubU reporter (AID 1593); conditions: Yeast 75Q polyglutamine aggregation reporter
# [5] = restoration of touch response, mutant HTT neurons – whole organism, C. elegans mechanosensory neurons, N-terminal huntingtin (AID 1599); conditions: C. elegans polyQ-huntingtin mechanosensory neurons, stronger effect = higher value
# [6] = blockers of cytochrome c efflux from mitochondria – biochemical, purified mitochondria (AID 1603); conditions: stronger effect = lower value;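 also: mouse liver mitochondria challenged with calcium chloride; signal normalized to the plate average as 100%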
# [7] = polyglutamine aggregate formation blockers (AID 1604); conditions: polyglutamine-induced protein aggregation inhibition assay; stronger effect = higher value; tested at 2.5 µM
# [8] = rescue of PC12 cells from polyQ htt toxicity – LDH release (AID 1610); conditions: PC12 mutant huntingtin toxicity, final LDH at 4 uM, stronger effect = lower value
# [9] = glutamate transport activators, MN-1 cells, MN-1 cell line (AID 1612); conditions: MN-1 motor neuron cells, stronger effect = higher value;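 also: tested at 1 µM final; 0% = mean of DMSO vehicle wells on each plate; positive means more glutamate uptake than control and negative means less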
# [10] = GFP-Q80 aggregate reduction, neuronal-like cells, cell-based, NGF-treated PC12, GFPQ80 (AID 1614); conditions: PC12 NGF-treated GFP-polyQ80 inclusion reduction;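 also: lower means fewer inclusions and 0 means no inclusions at all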
# [11] = 75Q-TubH aggregate inhibition, S. cerevisiae, yeast (AID 1616); conditions: S. cerevisiae 75Q-TubH polyglutamine aggregation suppression; stronger effect = higher value
# [12] = P. berghei load reduction in hepatocytes – cell-based, HepG2, luciferase luminescence, HepG2 viability, primary screen (AID 624349; in the data active = parasite load remaining mostly below about 12%, no sharp cut-off; inactive = mostly above about 10%;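 also: 100% = mean of DMSO negative control wells on the same plate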); conditions: P. berghei liver stage in HepG2, luciferase luminescence, concentration not given here; parasite load remaining: stronger effect = lower value; viability: measured here: HepG2 viability without parasites
# Chain of 6-phosphogluconate dehydrogenase, decarboxylating (Homo sapiens) (P52209 whole entry, looked up, the tested form may be a part): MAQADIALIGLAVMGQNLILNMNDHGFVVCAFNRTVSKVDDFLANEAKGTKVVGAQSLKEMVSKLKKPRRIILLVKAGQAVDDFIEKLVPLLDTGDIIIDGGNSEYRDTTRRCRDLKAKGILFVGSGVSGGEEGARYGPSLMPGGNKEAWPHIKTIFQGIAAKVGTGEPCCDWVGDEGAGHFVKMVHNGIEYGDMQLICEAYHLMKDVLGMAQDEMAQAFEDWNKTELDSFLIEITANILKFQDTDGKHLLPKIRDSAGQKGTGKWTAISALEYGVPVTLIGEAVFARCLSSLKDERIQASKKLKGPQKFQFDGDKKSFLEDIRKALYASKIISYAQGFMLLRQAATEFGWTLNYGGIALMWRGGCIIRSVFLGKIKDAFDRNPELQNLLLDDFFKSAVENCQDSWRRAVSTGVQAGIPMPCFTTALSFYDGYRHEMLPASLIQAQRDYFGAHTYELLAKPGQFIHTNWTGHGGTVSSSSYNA
# Chain of Mitogen-activated protein kinase 7 (Homo sapiens) (Q13164 whole entry, looked up, the tested form may be a part): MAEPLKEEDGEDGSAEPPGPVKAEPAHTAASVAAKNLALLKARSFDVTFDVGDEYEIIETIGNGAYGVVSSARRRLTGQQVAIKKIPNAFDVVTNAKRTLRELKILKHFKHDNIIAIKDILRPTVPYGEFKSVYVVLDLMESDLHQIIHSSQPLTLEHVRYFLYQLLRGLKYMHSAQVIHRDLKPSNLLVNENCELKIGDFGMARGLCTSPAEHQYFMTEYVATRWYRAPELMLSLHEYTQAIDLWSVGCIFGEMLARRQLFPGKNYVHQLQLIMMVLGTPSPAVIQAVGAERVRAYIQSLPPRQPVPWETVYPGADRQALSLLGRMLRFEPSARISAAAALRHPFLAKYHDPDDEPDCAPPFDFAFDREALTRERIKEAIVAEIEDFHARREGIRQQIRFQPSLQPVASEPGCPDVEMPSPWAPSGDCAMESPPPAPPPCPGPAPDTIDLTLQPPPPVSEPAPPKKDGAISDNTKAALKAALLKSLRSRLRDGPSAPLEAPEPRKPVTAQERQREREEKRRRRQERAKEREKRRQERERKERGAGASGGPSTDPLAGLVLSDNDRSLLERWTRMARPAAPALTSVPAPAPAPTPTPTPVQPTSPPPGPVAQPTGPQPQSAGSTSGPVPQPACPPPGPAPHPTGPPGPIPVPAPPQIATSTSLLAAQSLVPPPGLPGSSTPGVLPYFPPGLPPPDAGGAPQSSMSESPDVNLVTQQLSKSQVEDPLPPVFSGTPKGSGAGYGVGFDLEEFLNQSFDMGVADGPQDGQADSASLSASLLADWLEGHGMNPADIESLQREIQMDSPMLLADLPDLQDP
smiles,measurement,setting,value
CC1CCC(C(C)C)C(OC(=O)c2ccccc2)C1 (centres undefined),inhibition,[1],3.54% (inactive)
same,luciferase signal,[2],48 AU (inactive)
CC(C)=CCC1=C(O)c2ccccc2C(=O)C1=O,inhibition,[3],-24.2%
same,score,[4],0.21
same,rescue above control,[5],6.74
same,cytochrome c release ratio,[6],0.7
same,inhibition of aggregation,[7],77.5%
same,normalised LDH release,[8],0.727
same,glutamate uptake change,[9],-3.48%
same,inclusion score,[10],2
same,aggregation suppression score,[11],0.0579
same,parasite load remaining,[12],85.5% (inactive)
same,viability,[12],63.9%
same,inhibition,[1],-1.8% (inactive)
same,luciferase signal,[2],60 AU (inactive)
CCC(C)C(N)C(=O)N1CCCC1C(=O)NC(C(=O)O)C(C)CC (centres undefined),inhibition,[3],-6.01%
same,score,[4],1.3
same,rescue above control,[5],1.96
same,cytochrome c release ratio,[6],0.74
same,inhibition of aggregation,[7],14.9%
same,glutamate uptake change,[9],11.9%
same,inclusion score,[10],2
same,aggregation suppression score,[11],1.44
same,inhibition,[1],-1.23% (inactive)
COC(=O)CC[C@@H](C)[C@H]1CC[C@H]2[C@@H]3[C@H](O)C[C@@H]4C[C@H](O)CC[C@]4(C)[C@H]3C[C@H](O)[C@]12C,inhibition,[1],-4.15% (inactive)
same,luciferase signal,[2],252 AU (active)
COC(=O)C(O)c1ccccc1 (centres undefined),inhibition,[1],1.31% (inactive)
same,luciferase signal,[2],28 AU (inactive)
CCOC(=O)CCCCCCCCCCCCC1C=CCC1 (centres undefined),inhibition,[3],-0.73%
same,score,[4],-0.7
same,rescue above control,[5],-1.18
same,cytochrome c release ratio,[6],1.01
same,inhibition of aggregation,[7],55.1%
same,glutamate uptake change,[9],-2.82%
same,inclusion score,[10],2
same,aggregation suppression score,[11],0.251
same,inhibition,[1],2.03% (inactive)
same,luciferase signal,[2],116 AU (inactive)
CCOC(=O)C(Cc1ccc(O)cc1)NC(C)=O (centres undefined),inhibition,[3],-16.6%
same,score,[4],1.58
same,rescue above control,[5],3.83
same,cytochrome c release ratio,[6],0.88
same,inhibition of aggregation,[7],-1.73%
same,glutamate uptake change,[9],-5.84%
same,inclusion score,[10],2
same,aggregation suppression score,[11],0.981
same,parasite load remaining,[12],109% (inactive)
same,viability,[12],69%
same,inhibition,[1],-22.2% (inactive)
same,luciferase signal,[2],72 AU (inactive)
CC1C2[C@]3(CC[C@H]1C)CCC1(C)[C@@]2(C=CC2[C@@]4(C)CC[C@H](O)C(C)(C)C4CC[C@]21C)OC3=O (some centres undefined),inhibition,[1],5.53% (inactive)
same,luciferase signal,[2],56 AU (inactive)
C/C=C(/C)C(=O)O[C@@H]1c2c(ccc3ccc(=O)oc23)OC(C)(C)[C@@H]1OC(C)=O,inhibition,[1],4.61% (inactive)
same,luciferase signal,[2],56 AU (inactive)
CC(=O)N1CCC[C@H]1C(=O)O,inhibition,[1],11.4% (inactive)
same,luciferase signal,[2],52 AU (inactive)
COC1[C@H](O)[C@@H](O)C(O)[C@H](O)[C@H]1O (some centres undefined),inhibition,[1],-7.09% (inactive)
same,luciferase signal,[2],136 AU (inactive)
COC(=O)/C(=C1/OC(=O)C(c2ccccc2)=C1O)c1ccccc1,inhibition,[1],11.9% (inactive)
same,luciferase signal,[2],68 AU (inactive)
N[C@H](C(=O)O)[C@@H]1CC(Cl)=NO1,inhibition,[3],-15.5%
same,score,[4],0.51
same,rescue above control,[5],-2.47
same,cytochrome c release ratio,[6],0.83
same,inhibition of aggregation,[7],25.5%
same,glutamate uptake change,[9],6.6%
same,inclusion score,[10],1
same,aggregation suppression score,[11],0.115
same,inhibition,[1],7.5% (inactive)
O=C(O)c1cc(O)ccc1O,inhibition,[3],-0.2%
same,score,[4],0.92
same,rescue above control,[5],-5.86
same,cytochrome c release ratio,[6],0.99
same,inhibition of aggregation,[7],72.2%
same,glutamate uptake change,[9],-11.6%
same,inclusion score,[10],2
same,aggregation suppression score,[11],0.337
same,inhibition,[1],-15.2% (inactive)
C=C1C(=O)OC2CC1C(OC(C)=O)C/C(C)=C/CC/C(C)=C\CCC2(C)O (centres undefined),inhibition,[1],10.9% (inactive)
same,luciferase signal,[2],16 AU (inactive)
C[C@H]1C(=O)CC[C@@H]2[C@]1(C)CC[C@H]1[C@@]2(C)CC[C@@]2(C)[C@@H]3CC(C)(C)CC[C@]3(C)CC[C@]12C,inhibition,[1],7.58% (inactive)
same,luciferase signal,[2],88 AU (inactive)
CSCCC(NC=O)C(=O)NC(C)C(=O)O (centres undefined),inhibition,[3],3.66%
same,score,[4],1.03
same,rescue above control,[5],3.86
same,cytochrome c release ratio,[6],1.14
same,inhibition of aggregation,[7],81.6%
same,glutamate uptake change,[9],9.47%
same,inclusion score,[10],2
same,aggregation suppression score,[11],1.3
same,inhibition,[1],11.9% (inactive)
COC(=O)c1c(OC)cc2c(c1C)Oc1c(Cl)c(OC(C)=O)c(Cl)c(C)c1C(=O)O2,inhibition,[1],-6.07% (inactive)
same,luciferase signal,[2],44 AU (inactive)
CSCCC(N)C(=O)NC(CC(C)C)C(=O)NC(Cc1ccccc1)C(=O)O (centres undefined),inhibition,[3],18.9%
same,score,[4],1.68
same,rescue above control,[5],2.33
same,cytochrome c release ratio,[6],0.77
same,inhibition of aggregation,[7],67.8%
same,glutamate uptake change,[9],4.95%
same,inclusion score,[10],2
same,aggregation suppression score,[11],1.32
same,inhibition,[1],9.25% (inactive)
CC(=O)N[C@@H](CCC(=O)O)C(=O)O,inhibition,[3],24.8%
same,score,[4],1.29
same,rescue above control,[5],9.63
same,cytochrome c release ratio,[6],1.22
same,inhibition of aggregation,[7],74.1%
same,glutamate uptake change,[9],-6.23%
same,inclusion score,[10],2
same,aggregation suppression score,[11],1.35
same,parasite load remaining,[12],196% (inactive)
same,viability,[12],71.4%
same,inhibition,[1],13.8% (inactive)
O=C(CCCCCCCCCCCCC1CCCC1)Nc1ccc(S(=O)(=O)c2ccc(NC(=O)CCCCCCCCCCCCC3CCCC3)cc2)cc1,parasite load remaining,[12],65.7% (inactive)
same,viability,[12],90.8%
same,inhibition,[1],6.93% (inactive)
same,luciferase signal,[2],32 AU (inactive)
CC12CCC3c4ccc(OCc5ccccc5)cc4CCC3C1C[C@@H](O)[C@@H]2O (some centres undefined),inhibition,[3],-24.8%
same,score,[4],-1.62
same,rescue above control,[5],18.3
same,cytochrome c release ratio,[6],1.14
same,inhibition of aggregation,[7],88.8%
same,glutamate uptake change,[9],-1.58%
same,aggregation suppression score,[11],-0.303
same,inhibition,[1],-6.08% (inactive)
NCCCCC(N)C(=O)NC(Cc1ccc(O)cc1)C(=O)NC(CCCCN)C(=O)O (stereo not drawn) (H-Lys-Tyr-Lys-OH; configuration not given here),inhibition,[3],-30.8%
same,score,[4],3.85
same,rescue above control,[5],16.1
same,cytochrome c release ratio,[6],0.94
same,inhibition of aggregation,[7],37.2%
same,glutamate uptake change,[9],-3.42%
same,inclusion score,[10],1
same,aggregation suppression score,[11],1.25
same,inhibition,[1],13.2% (inactive)
